# Results reported in PubChem BioAssay (NCI).
# This is part of a sample that, as a whole, favours compounds with a hit. Of some 79,000 tested, about 15% had one in any assay. Unmarked numbers belong to inactive results. The source made the active and inactive calls. Rule as the data show it: active = growth inhibition above about 70%; inactive = the rest.
# Columns and labels:
# [1] = NCI Yeast Anticancer Drug Screen. Data for the rad52 strain (AID 147);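 also: 0% = growth of vehicle-treated control cultures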; conditions: S. cerevisiae rad52 mutant growth inhibition, active compounds read high
# Procedure, shortened: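 Measured: yeast growth inhibition. System: strain with a defined DNA damage repair alteration. Reference: vehicle-treated control cultures.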
# [2] = NCI Yeast Anticancer Drug Screen. Data for the wt1 strain (AID 149);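 also: 0% = growth of vehicle-treated wt1 cultures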; conditions: S. cerevisiae wt1 strain (SPY 50644) growth inhibition, active compounds read high
# Procedure, shortened: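 Using yeast strain wt1, compound-induced growth inhibition was determined against vehicle-treated cultures.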
# [3] = NCI Yeast Anticancer Drug Screen. Data for the mgt1 strain (AID 153); conditions: S. cerevisiae mgt1 mutant growth inhibition, active compounds read high
# Procedure, shortened: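 After exposure of the mgt1 yeast mutant to compound, growth was measured and reported as inhibition compared with vehicle controls.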
# [4] = NCI Yeast Anticancer Drug Screen. Data for the rad50 strain (AID 155);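 also: 0% = growth of vehicle-only cultures of the same strain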; conditions: S. cerevisiae rad50 strain growth inhibition, active compounds read high
# Procedure, shortened: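 Relative growth inhibition (compound vs vehicle) was measured in yeast with a defined repair-gene alteration.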
# [5] = NCI Yeast Anticancer Drug Screen. Data for the mec2-1 strain (AID 157); conditions: S. cerevisiae mec2-1 strain, active compounds read high
# Procedure, shortened: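 Test agents were screened against the mec2-1 yeast strain, with defined DNA repair or cell cycle alteration. Growth was scored as inhibition against vehicle-only controls.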
# [6] = NCI Yeast Anticancer Drug Screen. Data for the rad14 strain (AID 159);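 also: 0% = growth of vehicle-treated control cultures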; conditions: S. cerevisiae rad14 strain growth inhibition, active compounds read high
# Procedure, shortened: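 Screen for anticancer potential: a yeast strain altered in DNA damage repair is grown with compound, and reduced growth is quantified against vehicle controls.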
# [7] = NCI Yeast Anticancer Drug Screen. Data for the sgs1 mgt1 strain (AID 161);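 also: 0% = growth of cultures given vehicle only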; conditions: S. cerevisiae sgs1 mgt1 strain, active compounds read high
# Procedure, shortened: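 Test agents were incubated with a DNA-repair-mutant yeast strain. Growth was then read and compared against vehicle-treated controls.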
# [8] = NCI Yeast Anticancer Drug Screen. Data for the CLN2oe strain (AID 163);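 also: 0% = growth of vehicle-only control cultures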; conditions: S. cerevisiae CLN2oe strain, active compounds read high
# Procedure, shortened: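 Here, growth inhibition in a cell-cycle-altered yeast strain after compound exposure was quantified against vehicle control growth.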
# [9] = NCI Yeast Anticancer Drug Screen. Data for the cln2 rad14 strain (AID 165);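 also: 0% = growth equal to vehicle treated cultures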; conditions: S. cerevisiae cln2 rad14 strain, active compounds read high
# Procedure, shortened: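 Growth of compound-exposed yeast (cln2 rad14 genotype) measured and expressed as inhibition relative to vehicle.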
# [10] = NCI Yeast Anticancer Drug Screen. Data for the bub3 strain (AID 167); conditions: S. cerevisiae bub3 mutant strain, active compounds read high
# Procedure, shortened: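 Screening used yeast with an engineered genetic alteration affecting cell cycle control. Compound-exposed cultures were compared with vehicle cultures, and reduced growth was taken as inhibition.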
# [11] = NCI Yeast Anticancer Drug Screen. Data for the wt2 strain (AID 169);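 also: 0% = growth of vehicle-treated yeast cultures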; conditions: S. cerevisiae wt2 strain growth inhibition, active compounds read high
# Procedure, shortened: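 Genetically defined yeast strains from a DNA-repair/cell-cycle panel were used. Compound-exposed yeast growth was measured, and the inhibition was calculated relative to vehicle treatment.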
# [12] = NCI Yeast Anticancer Drug Screen. Data for the mlh1 strain (AID 171);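 also: 0% = growth of vehicle-treated control cultures of the same strain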; conditions: S. cerevisiae mlh1 strain growth inhibition, active compounds read high
# Procedure, shortened: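 Here the genetically defined yeast mutant is grown with each compound, and the extent to which its growth falls below that of vehicle-exposed cells is reported.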
# [13] = NCI Yeast Anticancer Drug Screen. Data for the sgs1 strain (AID 173);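 also: 0% = growth of vehicle-only control cultures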; conditions: S. cerevisiae sgs1 mutant, active compounds read high
# Procedure, shortened: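 Relative growth inhibition, referenced to vehicle, was determined in a yeast strain with a defined alteration affecting DNA damage repair or cell cycle control after compound exposure.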
# [14] = NCI Yeast Anticancer Drug Screen. Data for the mlh1 rad18 strain (AID 175); conditions: S. cerevisiae mlh1 rad18 strain growth inhibition, active compounds read high
# Procedure, shortened: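 In this whole-cell yeast screen, a strain with altered DNA damage repair is challenged with compound, and its growth is measured against matched vehicle-treated controls.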
# [15] = NCI Yeast Anticancer Drug Screen. Data for the rad18 strain (AID 177); conditions: S. cerevisiae rad18 mutant growth inhibition, active compounds read high
# Procedure, shortened: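 Screen uses a yeast strain with a defined lesion in DNA damage repair; compound effect is read as loss of growth compared to untreated vehicle cultures.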
# [16] = at 5.0 µM (retest, dose inferred, filed as 0.5)
# [17] = at 50.0 µM (retest, dose inferred, filed as 5.0)
smiles,measurement,setting,value
Oc1c2c(c(O)c3ccccc13)C1(N=N2)c2ccccc2Oc2ccccc21,growth inhibition,[1]; at 1.2 µM,20%
same,growth inhibition,[1]; at 3.7 µM,72% (active)
same,growth inhibition,[1]; at 11.0 µM,98% (active)
same,growth inhibition,[1]; at 33.0 µM,97% (active)
same,growth inhibition,[1]; at 100.0 µM,93% (active)
same,growth inhibition,[2]; at 1.2 µM,2%
same,growth inhibition,[2]; at 3.7 µM,34%
same,growth inhibition,[2]; at 11.0 µM,98% (active)
same,growth inhibition,[2]; at 33.0 µM,98% (active)
same,growth inhibition,[2]; at 100.0 µM,96% (active)
same,growth inhibition,[3]; at 1.2 µM,10%
same,growth inhibition,[3]; at 3.7 µM,47%
same,growth inhibition,[3]; at 11.0 µM,98% (active)
same,growth inhibition,[3]; at 33.0 µM,97% (active)
same,growth inhibition,[3]; at 100.0 µM,94% (active)
same,growth inhibition,[4]; at 1.2 µM,17%
same,growth inhibition,[4]; at 3.7 µM,82% (active)
same,growth inhibition,[4]; [16],46%
same,growth inhibition,[4]; at 11.0 µM,98% (active)
same,growth inhibition,[4]; at 33.0 µM,94% (active)
same,growth inhibition,[4]; [17],98% (active)
same,growth inhibition,[4]; at 50.0 µM,98.5% (active)
same,growth inhibition,[4]; at 100.0 µM,90% (active)
same,growth inhibition,[5]; at 1.2 µM,10%
same,growth inhibition,[5]; at 3.7 µM,44%
same,growth inhibition,[5]; [16],31%
same,growth inhibition,[5]; at 11.0 µM,98% (active)
same,growth inhibition,[5]; at 33.0 µM,97% (active)
same,growth inhibition,[5]; [17],98% (active)
same,growth inhibition,[5]; at 50.0 µM,98.7% (active)
same,growth inhibition,[5]; at 100.0 µM,94% (active)
same,growth inhibition,[6]; at 1.2 µM,17%
same,growth inhibition,[6]; at 3.7 µM,44%
same,growth inhibition,[6]; at 11.0 µM,98% (active)
same,growth inhibition,[6]; at 33.0 µM,96% (active)
same,growth inhibition,[6]; at 100.0 µM,92% (active)
same,growth inhibition,[7]; [16],57%
same,growth inhibition,[7]; [17],98% (active)
same,growth inhibition,[7]; at 50.0 µM,98.6% (active)
same,growth inhibition,[8]; at 1.2 µM,15%
same,growth inhibition,[8]; at 3.7 µM,39%
same,growth inhibition,[8]; at 11.0 µM,98% (active)
same,growth inhibition,[8]; at 33.0 µM,95% (active)
same,growth inhibition,[8]; at 100.0 µM,88% (active)
same,growth inhibition,[9]; [16],19%
same,growth inhibition,[9]; [17],97% (active)
same,growth inhibition,[9]; at 50.0 µM,92.2% (active)
same,growth inhibition,[10]; at 1.2 µM,8%
same,growth inhibition,[10]; at 3.7 µM,62%
same,growth inhibition,[10]; [16],21%
same,growth inhibition,[10]; at 11.0 µM,98% (active)
same,growth inhibition,[10]; at 33.0 µM,96% (active)
same,growth inhibition,[10]; [17],97% (active)
same,growth inhibition,[10]; at 50.0 µM,99% (active)
same,growth inhibition,[10]; at 100.0 µM,93% (active)
same,growth inhibition,[11]; at 1.2 µM,4%
same,growth inhibition,[11]; at 3.7 µM,49%
same,growth inhibition,[11]; at 11.0 µM,98% (active)
same,growth inhibition,[11]; at 33.0 µM,97% (active)
same,growth inhibition,[11]; at 100.0 µM,94% (active)
same,growth inhibition,[12]; at 1.2 µM,13%
same,growth inhibition,[12]; at 3.7 µM,43%
same,growth inhibition,[12]; at 11.0 µM,98% (active)
same,growth inhibition,[12]; at 33.0 µM,97% (active)
same,growth inhibition,[12]; at 100.0 µM,94% (active)
same,growth inhibition,[13]; at 1.2 µM,14%
same,growth inhibition,[13]; at 3.7 µM,81% (active)
same,growth inhibition,[13]; at 11.0 µM,98% (active)
same,growth inhibition,[13]; at 33.0 µM,98% (active)
same,growth inhibition,[13]; at 100.0 µM,95% (active)
same,growth inhibition,[14]; [16],42%
same,growth inhibition,[14]; [17],98% (active)
same,growth inhibition,[14]; at 50.0 µM,98% (active)
same,growth inhibition,[15]; at 1.2 µM,18%
same,growth inhibition,[15]; at 3.7 µM,74% (active)
same,growth inhibition,[15]; at 11.0 µM,98% (active)
same,growth inhibition,[15]; at 33.0 µM,96% (active)
same,growth inhibition,[15]; at 100.0 µM,92% (active)
CCOC(=O)C(Cc1c2ccccc2cc2ccccc12)(NC(C)=O)C(=O)OCC,growth inhibition,[1]; at 1.2 µM,-2%
same,growth inhibition,[1]; at 3.7 µM,-2%
same,growth inhibition,[1]; at 11.0 µM,-4%
same,growth inhibition,[1]; at 33.0 µM,-6%
same,growth inhibition,[1]; at 100.0 µM,0%
same,growth inhibition,[2]; at 1.2 µM,-1%
same,growth inhibition,[2]; at 3.7 µM,0%
same,growth inhibition,[2]; at 11.0 µM,-2%
same,growth inhibition,[2]; at 33.0 µM,-3%
same,growth inhibition,[2]; at 100.0 µM,-2%
same,growth inhibition,[3]; at 1.2 µM,-3%
same,growth inhibition,[3]; at 3.7 µM,-2%
same,growth inhibition,[3]; at 11.0 µM,-3%
same,growth inhibition,[3]; at 33.0 µM,-18%
same,growth inhibition,[3]; at 100.0 µM,-4%
same,growth inhibition,[4]; at 1.2 µM,-6%
same,growth inhibition,[4]; at 3.7 µM,-16%
same,growth inhibition,[4]; [16],-8%
same,growth inhibition,[4]; at 11.0 µM,-22%
same,growth inhibition,[4]; at 33.0 µM,-4%
same,growth inhibition,[4]; [17],11%
same,growth inhibition,[4]; at 50.0 µM,90.2% (active)
same,growth inhibition,[4]; at 100.0 µM,-2%
same,growth inhibition,[5]; at 1.2 µM,0%
same,growth inhibition,[5]; at 3.7 µM,0%
same,growth inhibition,[5]; [16],-6%
same,growth inhibition,[5]; at 11.0 µM,-1%
same,growth inhibition,[5]; at 33.0 µM,1%
same,growth inhibition,[5]; [17],27%
same,growth inhibition,[5]; at 50.0 µM,75.5% (active)
same,growth inhibition,[5]; at 100.0 µM,-1%
same,growth inhibition,[6]; at 1.2 µM,-3%
same,growth inhibition,[6]; at 3.7 µM,-5%
same,growth inhibition,[6]; at 11.0 µM,-3%
same,growth inhibition,[6]; at 33.0 µM,-5%
same,growth inhibition,[6]; at 100.0 µM,-1%
same,growth inhibition,[7]; [16],-7%
same,growth inhibition,[7]; [17],19%
same,growth inhibition,[7]; at 50.0 µM,86% (active)
same,growth inhibition,[9]; [16],5%
same,growth inhibition,[9]; [17],41%
same,growth inhibition,[9]; at 50.0 µM,61.3%
same,growth inhibition,[10]; at 1.2 µM,-2%
same,growth inhibition,[10]; at 3.7 µM,1%
same,growth inhibition,[10]; [16],8%
same,growth inhibition,[10]; at 11.0 µM,-1%
same,growth inhibition,[10]; at 33.0 µM,0%
same,growth inhibition,[10]; [17],67%
same,growth inhibition,[10]; at 50.0 µM,88.8% (active)
same,growth inhibition,[10]; at 100.0 µM,2%
same,growth inhibition,[11]; at 1.2 µM,-2%
same,growth inhibition,[11]; at 3.7 µM,-3%
same,growth inhibition,[11]; at 11.0 µM,-4%
same,growth inhibition,[11]; at 33.0 µM,-2%
same,growth inhibition,[11]; at 100.0 µM,-2%
same,growth inhibition,[13]; at 1.2 µM,-1%
same,growth inhibition,[13]; at 3.7 µM,1%
same,growth inhibition,[13]; at 11.0 µM,-1%
same,growth inhibition,[13]; at 33.0 µM,5%
same,growth inhibition,[13]; at 100.0 µM,9%
same,growth inhibition,[14]; [16],-11%
same,growth inhibition,[14]; [17],35%
same,growth inhibition,[14]; at 50.0 µM,86.9% (active)
same,growth inhibition,[15]; at 1.2 µM,-5%
same,growth inhibition,[15]; at 3.7 µM,-1%
same,growth inhibition,[15]; at 11.0 µM,-1%
same,growth inhibition,[15]; at 33.0 µM,0%
same,growth inhibition,[15]; at 100.0 µM,3%
